Inconclusive results are not listed. Entries that show only a call come without a potency. Unmarked numbers belong to inactive results. The source made the active and inactive calls. Calls come from the whole dose curve; as a rule, active = well fitted curve in the direction sought with a large enough effect in the repeat runs; inconclusive = weak or mixed curves; inactive = no such curve, though single readings can be large; an effect the other way counts as inactive or inconclusive.
How the values were obtained:
[1] = A CellTox Green Cytotoxicity Assay to monitor cytotoxicity in HEK293 cells - 40 hour (AID 1224871); note: nearly all actives have a fitted effect of over 45% in size; note: potency is the fitted concentration of half-maximal effect
Outline: (§1)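 Fluorescence from a DNA-binding dye excluded by viable cells was measured repeatedly in the same HEK293 wells (600 cells/well) during continuous compound exposure at 37 C. Each assay gives one read point: 0, 8, 16, 24, 32 or 40 h.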

[2] = qHTS RealTime-Glo MT Cell Viability Assay in HEK293 cells - 16 hour (AID 1224872); note: top concentration of the series differs between compounds; nearly all actives have a fitted effect of over 50% in size
Outline: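 Tox21 10K qHTS, HEK293, 600 cells/well, RealTime-Glo reagent co-dispensed with cells; 5 h preincubation, compound by pintool, 37 C, luminescence at 0–40 h.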

[3] = qHTS RealTime-Glo MT Cell Viability Assay in HepG2 cells - 8 hour (AID 1224873); note: nearly all actives have a fitted effect of over 55% in size
Outline: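 HepG2 cells (600/well) mixed with RealTime-Glo MT reagent, settled 5 h at 37 C/5% CO2 before compound addition. Nonlytic NanoLuc luminescence from viable-cell prosubstrate reduction read repeatedly during 40 h treatment at 37 C.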

[4] = qHTS RealTime-Glo MT Cell Viability Assay in HEK293 cells - 40 hour (AID 1224874); conditions: RealTime-Glo luminescence; max response: active compounds read low; note: nearly all actives have a fitted effect of over 50% in size
Outline: (§2)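 Luminescence, which tracks viable cell number through reduction of the prosubstrate to a NanoLuc substrate, was read over continuous 37 C culture. Cells (600/well) were premixed with reagent and rested 5 h before 23 nL of compound in DMSO was pinned.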

[5] = A CellTox Green Cytotoxicity Assay to monitor cytotoxicity in HEK293 cells - 24 hour (AID 1224875); note: series mostly up to about 77 µM; nearly all actives have a fitted effect of over 45% in size
Outline: as §1

[6] = A CellTox Green Cytotoxicity Assay to monitor cytotoxicity in HepG2 cells - 16 hour (AID 1224876); note: nearly all actives have a fitted effect of over 45% in size
Outline: (§3)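 Real-time cytotoxicity: fluorescence of a cell-impermeant cyanine dye binding DNA of dead HepG2 cells, measured repeatedly (0–40 h) during compound exposure at 37 C. Cells seeded 600/well with reagent, dosed after 5 h.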

[7] = qHTS RealTime-Glo MT Cell Viability Assay in HepG2 cells - 32 hour (AID 1224877); note: nearly all actives have a fitted effect of over 55% in size
Outline: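 Cells + NanoLuc/prosubstrate dispensed (600 cells/well) → 5 h at 37 C/5% CO2 → compounds in DMSO transferred → 40 h incubation at 37 C, luminescence read at 0, 8, 16, 24, 32, 40 h.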

[8] = A CellTox Green Cytotoxicity Assay to monitor cytotoxicity in HepG2 cells - 24 hour (AID 1224878); note: nearly all actives have a fitted effect of over 45% in size
Outline: as §3

[9] = A CellTox Green Cytotoxicity Assay to monitor cytotoxicity in HepG2 cells - 40 hour (AID 1224879); note: nearly all actives have a fitted effect of over 40% in size
Outline: as §3

[10] = qHTS RealTime-Glo MT Cell Viability Assay in HEK293 cells - 0 hour (AID 1224880)
Outline: as §2

| SMILES | Potency [1] | Potency [2] | outcome [3] | max response [4] [%] | outcome [5] | outcome [6] | Potency [7] | outcome [8] | Potency [9] | Potency [10] |
| --- | --- | --- | --- | --- | --- | --- | --- | --- | --- | --- |
| [O-][n+]1cccc(CO)c1 | inactive | inactive | inactive | 8.89 | inactive | inactive | inactive | inactive | inactive | inactive |
| CNCC(O)c1ccc(O)c(O)c1 (stereo not given) | inactive | inactive | inactive | 0.68 |  | inactive | inactive | inactive | inactive | inactive |
| CCCCS(=O)(=O)N[C@@H](Cc1ccc(OCCCCC2CCNCC2)cc1)C(=O)O | inactive | inactive | inactive | -0.348 |  | inactive | inactive | inactive | inactive |  |
| NC(=O)N[C@@H](CCC(=O)O)C(=O)O | inactive | inactive | inactive | 5.25 | inactive | inactive | inactive |  |  | inactive |
| Nc1c2c(nc3c1CCC3)CCCC2 | inactive | inactive | inactive | 0.303 |  | inactive | inactive | inactive | inactive | inactive |
| CCCCOCCOC(=O)CCCCCCCCC(=O)OCCOCCCC | inactive | inactive | inactive | 7.25 | inactive | inactive | inactive | inactive |  | inactive |
| Nc1ccccn1 | inactive | inactive | inactive | -3.82 | inactive | inactive | inactive | inactive | inactive | inactive |
| CC(C(=O)O)c1cccc(Oc2ccccc2)c1 (stereo not given) | inactive | inactive | inactive | -2.21 |  | inactive | inactive | inactive | inactive |  |
| CC(=O)NC(=O)c1ccccc1O | inactive | inactive | inactive | 7.94 |  | inactive | inactive | inactive | inactive |  |
| CC(C)NNC(=O)c1ccncc1 | inactive | inactive | inactive | 9.38 |  | inactive | inactive | inactive |  | inactive |
| CC[N+](CC)(CC(=O)Nc1c(C)cccc1C)Cc1ccccc1 (tested in a mixture with another compound) | inactive |  | inactive | -5.24 | inactive | inactive | inactive | inactive | inactive |  |
| CCCCCCC#CC(=O)OC | inactive |  | inactive | 11.4 | inactive | inactive | inactive | inactive | inactive | inactive |
| CCOC(=O)COc1cc(-n2ncc(C(F)(F)F)c(C)c2=O)c(F)cc1Cl | inactive |  | inactive | -4.34 | inactive | inactive | inactive | inactive | inactive | inactive |
| C=C(C)C(=O)OCCOCCOCCOCCOC(=O)C(=C)C | inactive | inactive | inactive |  | inactive | inactive | inactive | inactive | inactive | inactive |
| CCOC(=O)OC(C)OC1=C(C(=O)Nc2ccccn2)N(C)S(=O)(=O)c2ccccc21 (stereo not given) | inactive | inactive | inactive | 1.81 |  | inactive | inactive | inactive | inactive | inactive |
| C=CCCC(=O)O | inactive |  | inactive | 7.36 | inactive | inactive | inactive | inactive | inactive | inactive |
| c1ccc(CCc2ccccc2)cc1 | 38.9 µM (active) | inactive | inactive | -4.4 |  |  | inactive |  |  | inactive |
| COc1ccccc1OCC1CNC(=O)O1 (stereo not given) | inactive |  | inactive | 8.57 | inactive | inactive | inactive | inactive | inactive | inactive |
| CC(=O)Oc1cccc(C)c1 | inactive |  | inactive | 2.59 | inactive | inactive | inactive | inactive | inactive | inactive |
| O=C(O)c1cc(C(=O)O)cc(C(=O)O)c1 | inactive |  | inactive | 16.8 | inactive | inactive | inactive | inactive | inactive | inactive |
| C[C@@H]1CCC[C@H](C)N1 | inactive |  | inactive | 0.353 | inactive | inactive | inactive | inactive | inactive | inactive |
| COCCOCC(OC)OC | inactive | inactive | inactive | -1.01 |  | inactive | inactive | inactive | inactive | inactive |
| CCN(C=O)CC | inactive | inactive | inactive | 2.6 |  | inactive | inactive | inactive | inactive | inactive |
